# In the supplement of paper PMC8728848:
# This is one part of a sample in which the strongest signals are shown more often than they occur.
# B1: PNA (Arachis hypogaea), P02872 (protein)
# chain: MKPFCVFLTFFLLLAASSKKVDSAETVSFNFNSFSEGNPAINFQGDVTVLSNGNIQLTNLNKVNSVGRVLYAMPVRIWSSATGNVASFLTSFSFEMKDIKDYDPADGIIFFIAPEDTQIPAGSIGGGTLGVSDTKGAGHFVGVEFDTYSNSEYNDPPTDHVGIDVNSVDSVKTVPWNSVSGAVVKVTVIYDSSTKTLSVAVTNDNGDITTIAQVVDLKAKLPERVKFGFSASGSLGGRQIHLIRSWSFTSTLITTTRRSIDNNEKKIMNMASA
# Assays:
# Assay in all cases: glycan array binding signal (z-score within array); higher = stronger binding
# Conditions in all cases: glycan notation: IUPAC condensed, linker removed
# [1] = target: Glc(a1-6)Glc(a1-6)Glc(a1-6)Glc
# Method in brief: (§1)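 Glycan array data came from 3228 arrays in the Consortium for Functional Glycomics database, and only arrays with an available protein sequence were kept. Glycan names were put into IUPAC-condensed notation, and columns mapping to the same glycan were averaged. The binding signal is a within-array Z-score, averaged across arrays of one protein sequence run at different concentrations or buffers and across linkers. A negative Z-score can be read as non-binding.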
# [2] = target: Glc(b1-4)Glc(b1-4)Glc(b1-4)Glc(b1-4)Glc(b1-4)Glc(b1-4)Glc(b1-4)Glc(b1-4)Glc
# Method in brief: as §1
# [3] = target: Glc(b1-4)Glc(b1-4)Glc(b1-4)Glc(b1-4)Glc(b1-4)Glc(b1-4)Glc(b1-4)Glc(b1-4)Glc(b1-4)Glc
# Method in brief: as §1
# [4] = target: Glc(b1-4)Glc(b1-4)Glc(b1-4)Glc(b1-4)Glc(b1-4)Glc(b1-4)Glc(b1-4)Glc(b1-4)Glc(b1-4)Glc(b1-4)Glc
# Method in brief: as §1
# [5] = target: Glc(b1-4)Glc(b1-4)Glc(b1-4)Glc(b1-4)Glc(b1-4)Glc(b1-4)Glc(b1-4)Glc(b1-4)Glc(b1-4)Glc(b1-4)Glc(b1-4)Glc
# Method in brief: as §1
# [6] = target: Glc(b1-4)Glc(b1-4)Glc(b1-4)Glc(b1-4)Glc(b1-4)Glc(b1-4)Glc(b1-4)Glc(b1-4)Glc(b1-4)Glc(b1-4)Glc(b1-4)Glc(b1-4)Glc
# Method in brief: as §1
# GlcA(b1-3)Gal = target: GlcA(b1-3)Gal
# Method in brief: as §1
# [7] = target: GlcA3S(b1-3)Gal(b1-4)GlcNAc(b1-2)Man
# Method in brief: as §1
# [8] = target: GlcNAc(b1-2)Gal(b1-3)GalNAc
# Method in brief: as §1
# [9] = target: GlcNAc(b1-2)Man(a1-3)[GlcNAc(b1-2)Man(a1-6)]Man(b1-4)GlcNAc(b1-4)GlcNAc
# Method in brief: as §1
# [10] = target: GlcNAc(b1-3)Gal(b1-4)GlcNAc(b1-2)Man(a1-3)[GlcNAc(b1-3)Gal(b1-4)GlcNAc(b1-2)Man(a1-6)]Man(b1-4)GlcNAc(b1-4)GlcNAc
# Method in brief: as §1
# [11] = target: GlcNAc(b1-3)Gal(b1-4)GlcNAc(b1-2)Man(a1-3)[GlcNAc(b1-3)Gal(b1-4)GlcNAc(b1-2)Man(a1-6)]Man(b1-4)GlcNAc(b1-4)[Fuc(a1-6)]GlcNAc
# Method in brief: as §1
# [12] = target: GlcNAc(b1-3)Gal(b1-4)GlcNAc(b1-3)Gal(b1-4)GlcNAc(b1-3)Gal(b1-4)GlcNAc(b1-3)Gal(b1-4)GlcNAc(b1-2)[GlcNAc(b1-3)Gal(b1-4)GlcNAc(b1-3)Gal(b1-4)GlcNAc(b1-3)Gal(b1-4)GlcNAc(b1-3)Gal(b1-4)GlcNAc(b1-6)]Man(a1-6)[GlcNAc(b1-3)Gal(b1-4)GlcNAc(b1-3)Gal(b1-4)GlcNAc(b1-3)Gal(b1-4)GlcNAc(b1-3)Gal(b1-4)GlcNAc(b1-2)Man(a1-3)]Man(b1-4)GlcNAc(b1-4)[Fuc(a1-6)]GlcNAc
# Method in brief: as §1
# [13] = target: GlcNAc(b1-3)Gal(b1-4)GlcNAc(b1-6)[Gal(b1-3)]GalNAc
# Method in brief: as §1
# [14] = target: GlcNAc(b1-3)[GlcNAc(b1-6)]Gal
# Method in brief: as §1
# [15] = target: GlcNAc(b1-3)[GlcNAc(b1-6)]Gal(b1-4)GlcNAc(b1-3)[GlcNAc(b1-6)]Gal(b1-4)GlcNAc(b1-3)Gal(b1-4)Glc
# Method in brief: as §1
# GlcNAc(b1-4)GlcNAc = target: GlcNAc(b1-4)GlcNAc
# Method in brief: as §1
# [16] = target: GlcNAc(b1-4)GlcNAc(b1-4)GlcNAc(b1-4)GlcNAc
# Method in brief: as §1
# [17] = target: HexA(a1-3)GalNAc4S(b1-4)GlcA(b1-3)GalNAc4S(b1-4)GlcA(b1-3)GalNAc4S(b1-4)GlcA(b1-3)GalNAc4S(b1-4)GlcA(b1-3)GalNAc4S(b1-4)GlcA(b1-3)GalNAc4S(b1-4)GlcA(b1-3)GalNAc4S
# Method in brief: as §1
# [18] = target: Man(a1-2)Man(a1-6)[Man(a1-3)]Man(a1-6)[Man(a1-2)Man(a1-2)Man(a1-3)]Man(b1-4)GlcNAc(b1-4)GlcNAc
# Method in brief: as §1
# Neu5Ac(a2-3)Gal = target: Neu5Ac(a2-3)Gal
# Method in brief: as §1
# [19] = target: Neu5Ac(a2-3)Gal(b1-3)GalNAc(b1-3)Gal(a1-4)Gal(b1-4)Glc
# Method in brief: as §1
# [20] = target: Neu5Ac(a2-3)Gal(b1-3)GlcNAc(b1-2)Man(a1-3)[Neu5Ac(a2-3)Gal(b1-3)GlcNAc(b1-2)Man(a1-6)]Man(b1-4)GlcNAc(b1-4)GlcNAc
# Method in brief: as §1
# [21] = target: Neu5Ac(a2-3)Gal(b1-3)[Neu5Ac(a2-3)Gal(b1-4)]GlcNAc
# Method in brief: as §1
# [22] = target: Neu5Ac(a2-3)Gal(b1-3)[Neu5Ac(a2-6)]GalNAc
# Method in brief: as §1
# [23] = target: Neu5Ac(a2-3)Gal(b1-4)GlcNAc(b1-2)Man(a1-3)[Neu5Ac(a2-3)Gal(b1-4)GlcNAc(b1-2)Man(a1-6)]Man(b1-4)GlcNAc(b1-4)GlcNAc
# Method in brief: as §1
# [24] = target: Neu5Ac(a2-3)Gal(b1-4)GlcNAc(b1-2)Man(a1-3)[Neu5Ac(a2-3)Gal(b1-4)GlcNAc(b1-2)Man(a1-6)]Man(b1-4)GlcNAc(b1-4)[Fuc(a1-6)]GlcNAc
# Method in brief: as §1
# [25] = target: Neu5Ac(a2-3)Gal(b1-4)[Fuc(a1-3)]GlcNAc6S
# Method in brief: as §1
# [26] = target: Neu5Ac(a2-3)Gal(b1-4)[Qui(a1-3)]GlcNAc(b1-3)Gal
# Method in brief: as §1
# [27] = target: Neu5Ac(a2-3)GalNBz(b1-4)GlcNAc
# Method in brief: as §1
# [28] = target: Neu5Ac(a2-3)[GalNAc(b1-4)]Gal(b1-3)GalNAc(b1-4)[Neu5Ac(a2-3)]Gal(b1-4)Glc
# Method in brief: as §1
# [29] = target: Neu5Ac(a2-3)[GalNAc(b1-4)]Gal(b1-4)GlcNAc
# Method in brief: as §1
# [30] = target: Neu5Ac(a2-6)Gal(b1-4)GlcNAc(b1-2)Man(a1-3)[Neu5Ac(a2-6)Gal(b1-4)GlcNAc(b1-2)Man(a1-6)]Man(b1-4)GlcNAc(b1-4)[Fuc(a1-6)]GlcNAc
# Method in brief: as §1
# [31] = target: Neu5Ac(a2-6)Gal(b1-4)GlcNAc(b1-3)[Neu5Ac(a2-6)Gal(b1-4)GlcNAc(b1-6)]Gal(b1-4)Glc
# Method in brief: as §1
# Neu5Ac(b2-3)Gal(b1-4)Glc = target: Neu5Ac(b2-3)Gal(b1-4)Glc
# Method in brief: as §1
# [32] = target: Neu5Ac9Ac(a2-3)Gal(b1-4)GlcNAc
# Method in brief: as §1
# [33] = target: Neu5Ac9Ac(a2-3)Gal(b1-4)[Fuc(a1-3)]GlcNAc
# Method in brief: as §1
# Neu5Gc(a2-6)GalNAc = target: Neu5Gc(a2-6)GalNAc
# Method in brief: as §1
# [34] = target: Xyl(b1-4)Xyl(b1-4)Xyl(b1-4)Xyl(b1-4)Xyl(b1-4)Xyl
# Method in brief: as §1
binder,measurement,setting,value
B1,glycan array binding signal (z-score),[1],-0.136
same,glycan array binding signal (z-score),[2],0.924
same,glycan array binding signal (z-score),[3],1.4
same,glycan array binding signal (z-score),[4],2.88
same,glycan array binding signal (z-score),[5],1.98
same,glycan array binding signal (z-score),[6],2.23
same,glycan array binding signal (z-score),GlcA(b1-3)Gal,-0.167
same,glycan array binding signal (z-score),[7],-0.368
same,glycan array binding signal (z-score),[8],-0.177
same,glycan array binding signal (z-score),[9],-0.143
same,glycan array binding signal (z-score),[10],0.227
same,glycan array binding signal (z-score),[11],0.22
same,glycan array binding signal (z-score),[12],1.96
same,glycan array binding signal (z-score),[13],5.04
same,glycan array binding signal (z-score),[14],-0.195
same,glycan array binding signal (z-score),[15],2.02
same,glycan array binding signal (z-score),GlcNAc(b1-4)GlcNAc,-0.113
same,glycan array binding signal (z-score),[16],-0.195
same,glycan array binding signal (z-score),[17],-0.195
same,glycan array binding signal (z-score),[18],-0.178
same,glycan array binding signal (z-score),Neu5Ac(a2-3)Gal,-0.171
same,glycan array binding signal (z-score),[19],-0.112
same,glycan array binding signal (z-score),[20],-0.061
same,glycan array binding signal (z-score),[21],-0.21
same,glycan array binding signal (z-score),[22],-0.176
same,glycan array binding signal (z-score),[23],-0.148
same,glycan array binding signal (z-score),[24],-0.306
same,glycan array binding signal (z-score),[25],-0.225
same,glycan array binding signal (z-score),[26],-0.195
same,glycan array binding signal (z-score),[27],-0.195
same,glycan array binding signal (z-score),[28],-0.195
same,glycan array binding signal (z-score),[29],-0.138
same,glycan array binding signal (z-score),[30],-0.21
same,glycan array binding signal (z-score),[31],-0.195
same,glycan array binding signal (z-score),Neu5Ac(b2-3)Gal(b1-4)Glc,-0.195
same,glycan array binding signal (z-score),[32],-0.073
same,glycan array binding signal (z-score),[33],-0.195
same,glycan array binding signal (z-score),Neu5Gc(a2-6)GalNAc,-0.162
same,glycan array binding signal (z-score),[34],-0.195
